This note sets out measurements from PubChem BioAssay (NCATS).

Several values for one entry are separate records, joined by “and”; a condition that tells them apart may be missing. Equal values may be shown once. Records with an inconclusive call do not appear. Where a call stands in place of a potency, no number is given. Activity calls are given as the source filed them. Calls follow the shape of the full dose curve.

Experiment [1] can be described thus: Cytotoxicity counterscreen for inhibitors of SARS-CoV-2 cell entry (AID 1645845). Also: nearly all actives have a fitted effect of over 50% in size. The method, boiled down:
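Expi293F/hACE2 cells seeded overnight; cpd pin-transferred in DMSO, 1 h preincubation, + media, 48 h 37 C 5% CO2; ATPLite 1step luminescence; normalized to cells and no cells.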
(Counterscreens check selectivity or assay interference.)

A short description of experiment [2]: Primary qHTS to identify inhibitors of SARS-CoV-2 cell entry (AID 1645846). Also: nearly all actives have a fitted effect of over 45% in size. The following applies: activity change, negative = inhibition: at 57.1 µM (top of the series) unless noted. Put shortly: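 Luminescence readout (Bright-Glo luciferase) 48 h after pseudoparticle addition. HEK293-ACE2 cells, 1500/well; compound pre-incubation 1 h; Normalized to spike PP and bald PP.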
(In qHTS, concentration-response curves come from the screen itself.)

For the molecule `COc1ccccc1N1CCN(CC(O)COc2cccc3ccccc23)CC1` (stereo not given), in experiment [1], the Potency result was “inactive”. For the same molecule, in experiment [2], the activity change, negative = inhibition was -24.9% and -27.1%.
Regarding `CN(C)[C@@H]1C(=O)C(C(=O)NCN2CCCC2)=C(O)[C@@]2(O)C(=O)C3=C(O)c4c(O)cccc4[C@@](C)(O)C3C[C@@H]12` (stereo not given in full), the Potency result in experiment [1] and in experiment [2] was “inactive” each time.
On to `CCn1c(=O)c2c(nc(C=Cc3ccc(OC)c(OC)c3)n2C)n(CC)c1=O`, for which the Potency entry in experiment [1] and in experiment [2] was “inactive” throughout.
Turning to `Oc1cc(O)c2c(c1)O[C@H](c1ccc(O)c(O)c1)[C@H](O)C2`, the Potency entry in experiment [1] was “inactive”. Also, in experiment [2], the activity change, negative = inhibition was -5.55%.
For the molecule `CCOc1ccc2nc(S(N)(=O)=O)sc2c1`, the Potency entry in experiment [1] and in experiment [2] was “inactive” throughout.
